Measurements: the supplement of paper PMC10849652
The full data set covers some 7,900 targets. This sample favours those with a hit. About 0.6% of all pairs of compound and target were hits.

What was measured:
Assay in all cases: log2 fold change, soluble protein after heating vs DMSO (PISA); higher = thermal stabilisation; K562 cells, 10 uM, 30 min; active = over 0.2 and 3.5 SD of the protein, either way, in both replicates (recomputed)
[1] = compound: CC1=C(C=C(C=C1)NC(=O)C2=CC(=CC=C2)C(C)(C)C#N)NC3=CC4=C(C=C3)N=CN(C4=O)C
In short: (§1)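 K562 cells at 2×10^6 cells/mL were given 10 μM compound for 30 min. Aliquots then went through 3 min of heating across 48°C-58°C, were pooled, and were extracted in PBS with 0.5% NP-40 at 4°C, and the supernatant after 21,000xg for 90 min was quantified by TMTpro 16plex LC-MS/MS with channel sums equalised. Thermal stability relative to control samples, from duplicates, is given as log2 fold change.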

[2] = compound: CC1=C(C=C(C=C1)NC(=O)C2=CC(=CC=C2)N(C)C)NC(=O)C3=CC=C(C=C3)O
In short: as §1

[3] = compound: CC1=CC=C(C=C1)SC2=C3C=C(SC3=CN=C2)C(=O)N
In short: as §1

[4] = compound: CC1=NC(=CC=C1)C2=C(N=C(N2)C(C)(C)C)C3=CC4=NC=CN=C4C=C3
In short: as §1

[5] = compound: CCCCN(Cc1ccc(C(=O)NO)cc1)C(=O)Nc1ccccc1 [Nexturastat A]
In short: as §1

[6] = compound: CCCS(=O)(=O)Nc1ccc(F)c(C(=O)c2c[nH]c3ncc(-c4ccc(Cl)cc4)cc23)c1F [vemurafenib]
In short: as §1

[7] = compound: CCCS(=O)(=O)Nc1ccc(F)c(C(=O)c2c[nH]c3ncc(Cl)cc23)c1F
In short: as §1

[8] = compound: CCCc1cc(C)[nH]c(=O)c1CNC(=O)c1cc(-c2ccnc(N3CCN(C)CC3)c2)cc2c1cnn2C(C)C
In short: as §1

[9] = compound: CCN(CC)Cc1ccc2cc(COC(=O)Nc3ccc(C(=O)NO)cc3)ccc2c1 [givinostat]
In short: as §1

[10] = compound: CCN(CCCOc1ccc2c(Nc3cc(CC(=O)Nc4cccc(F)c4)[nH]n3)ncnc2c1)CCOP(=O)(O)O [barasertib]
In short: as §1

[11] = compound: CC[C@@H]1C(=O)N(C)c2cnc(Nc3ccc(C(=O)NC4CCN(C)CC4)cc3OC)nc2N1C1CCCC1
In short: as §1

[12] = compound: CC[C@@H]1C(=O)N(C)c2cnc(Nc3ccc(C(=O)N[C@H]4CC[C@H](N5CCN(CC6CC6)CC5)CC4)cc3OC)nc2N1C(C)C [volasertib]
In short: as §1

[13] = compound: CC[C@H](C)N1C=C(C2=C(C=C(C=C21)C3=CN=C(C=C3)N4CCNCC4)C(=O)NCC5=C(C=C(NC5=O)C)C)C
In short: as §1

[14] = compound: CC[C@H](C)[C@@H](C(=O)N[C@@H]([C@@H](C)O)C(=O)N[C@@H](CC(C)C)C(=O)[C@]1(CO1)C)NC(=O)[C@H]([C@@H](C)CC)N(C)C(=O)C [epoxomicin]
In short: as §1

[15] = compound: CCn1c(C(=O)N(C2CC2)C2CC2)cc2c3c(ncn3C)c(Nc3cc(C)n(C)n3)nc21
In short: as §1

[16] = compound: CCn1cc(-c2ccnc3[nH]c(-c4cccc(CN(C)C)c4)cc23)c(-c2ccc(NC(=O)N(C)C)cc2)n1
In short: as §1

[17] = compound: CN(C)CC(=O)Nc1ccc2[nH]c(=O)c3ccccc3c2c1
In short: as §1

[18] = compound: CN(CCOC1=CC=C(C=C1)C[C@H]2C(=O)NC(=O)S2)C3=CC=CC=N3 (racemic) [rosiglitazone]
In short: as §1

[19] = compound: CN1C2=C(C3=C1C(=O)N(N=C3)CC4=CC(=CC=C4)N)SC(=C2)S(=O)C
In short: as §1

[20] = compound: CN1CCC(CNc2ccc3ncc(-c4cccc(OC(F)(F)F)c4)n3n2)CC1
In short: as §1

Measured: log2 fold change

RSRC1 (UniProt Q96IZ7)
Sequence of UniProt Q96IZ7 (Q96IZ7 whole entry, looked up): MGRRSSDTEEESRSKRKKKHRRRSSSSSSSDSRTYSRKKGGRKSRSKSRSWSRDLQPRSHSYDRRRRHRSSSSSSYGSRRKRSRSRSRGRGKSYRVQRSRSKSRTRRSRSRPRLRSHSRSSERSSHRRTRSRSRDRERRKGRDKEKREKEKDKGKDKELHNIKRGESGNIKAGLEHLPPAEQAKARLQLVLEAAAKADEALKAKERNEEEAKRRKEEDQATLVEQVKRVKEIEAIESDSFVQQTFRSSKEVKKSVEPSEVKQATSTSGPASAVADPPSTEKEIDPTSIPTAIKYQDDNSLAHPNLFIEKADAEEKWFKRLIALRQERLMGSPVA
inactive: [1] 0.041 | [2] 0.013 | [3] 0.006 | [4] 0.056 | [5] 0.02 | [6] -0.046 | [7] 0.004 | [8] -0.026 | [9] 0.019 | [10] -0.031 | [11] 0.01 | [12] 0.056 | [13] -0.041 | [14] 0.083 | [15] 0.022 | [16] -0.021 | [17] -0.005 | [18] 0.002 | [19] -0.01 | [20] -0.062

SCPEP1 (UniProt Q9HB40)
Sequence of UniProt Q9HB40 (Q9HB40 whole entry, looked up): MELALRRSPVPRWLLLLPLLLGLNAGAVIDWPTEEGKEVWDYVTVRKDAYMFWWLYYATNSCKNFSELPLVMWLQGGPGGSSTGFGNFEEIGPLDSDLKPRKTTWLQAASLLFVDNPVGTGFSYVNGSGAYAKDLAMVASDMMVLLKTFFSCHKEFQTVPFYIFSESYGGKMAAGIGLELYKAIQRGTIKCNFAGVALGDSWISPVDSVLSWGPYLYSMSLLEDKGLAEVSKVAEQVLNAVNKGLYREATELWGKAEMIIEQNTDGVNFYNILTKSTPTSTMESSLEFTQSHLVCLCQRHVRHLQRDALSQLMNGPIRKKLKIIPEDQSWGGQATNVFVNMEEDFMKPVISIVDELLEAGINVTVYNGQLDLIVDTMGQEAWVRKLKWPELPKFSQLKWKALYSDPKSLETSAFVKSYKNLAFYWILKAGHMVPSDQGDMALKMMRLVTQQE
active: [11] -0.608 | [12] -1.44 | [20] -0.846
inactive: [1] -0.003 | [2] 0.016 | [3] 0.05 | [4] 0.022 | [5] -0.035 | [6] 0.002 | [7] 0.013 | [8] -0.028 | [9] -0.031 | [10] 0.012 | [13] -0.022 | [14] 0.044 | [15] 0.011 | [16] -0.095 | [17] -0.001 | [18] 0.019 | [19] 0.019

RARS (UniProt P54136)
Sequence of UniProt P54136 (P54136 whole entry, looked up): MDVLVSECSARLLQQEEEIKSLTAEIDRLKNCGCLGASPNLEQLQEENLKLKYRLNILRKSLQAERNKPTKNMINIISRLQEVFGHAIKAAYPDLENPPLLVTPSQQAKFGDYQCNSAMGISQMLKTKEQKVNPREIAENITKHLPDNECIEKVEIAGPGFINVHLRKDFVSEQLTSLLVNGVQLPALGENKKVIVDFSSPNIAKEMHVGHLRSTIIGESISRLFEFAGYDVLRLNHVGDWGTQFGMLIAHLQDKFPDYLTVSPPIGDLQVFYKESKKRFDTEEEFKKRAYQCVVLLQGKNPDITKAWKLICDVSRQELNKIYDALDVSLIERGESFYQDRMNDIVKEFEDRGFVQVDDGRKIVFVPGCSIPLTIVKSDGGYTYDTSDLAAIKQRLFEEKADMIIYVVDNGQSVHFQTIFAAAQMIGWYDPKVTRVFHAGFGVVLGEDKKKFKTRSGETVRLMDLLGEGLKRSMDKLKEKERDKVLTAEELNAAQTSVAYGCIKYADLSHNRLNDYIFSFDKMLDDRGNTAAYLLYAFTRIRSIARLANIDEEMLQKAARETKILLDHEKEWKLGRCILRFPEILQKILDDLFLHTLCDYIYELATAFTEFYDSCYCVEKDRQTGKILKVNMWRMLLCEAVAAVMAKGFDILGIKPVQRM
inactive: [1] 0.005 | [2] 0.006 | [3] -0.011 | [4] -0.048 | [5] 0.325 | [6] -0.018 | [7] 0.058 | [8] 0.075 | [9] 0.016 | [10] 0.037 | [11] 0.059 | [12] -0.172 | [13] 0.072 | [14] -0.085 | [15] -0.099 | [16] 0.107 | [17] 0.013 | [18] 0.034 | [19] 0.26 | [20] -0.111

SDHAF2 (UniProt Q9NX18)
inactive: [1] -0.047 | [2] 0.026 | [3] 0.079 | [4] 0.019 | [5] 0.076 | [6] 0.028 | [7] -0.024 | [8] -0.06 | [9] 0.036 | [10] 0.005 | [11] 0.089 | [12] 0.093 | [13] -0.081 | [14] -0.057 | [15] 0.053 | [16] 0.06 | [17] -0.004 | [18] 0.02 | [19] 0.037 | [20] 0.045

RBM12 (UniProt Q9NTZ6)
inactive: [1] 0.016 | [2] -0.101 | [3] 0.057 | [4] 0.116 | [5] -0.085 | [6] 0.058 | [7] 0.136 | [8] 0.008 | [9] 0.062 | [10] 0.122 | [11] -0.181 | [13] 0.114 | [14] 0.087 | [15] -0.08 | [16] -0.049 | [17] 0.053 | [18] 0.087 | [19] -0.033 | [20] -0.139
active: [12] -0.437

RPS16 (UniProt P62249)
inactive: [1] 0.028 | [2] -0.016 | [3] -0.087 | [4] -0.035 | [5] 0.11 | [6] -0.073 | [7] -0.103 | [8] 0.337 | [9] -0.046 | [10] -0.053 | [11] 0.125 | [12] 0.388 | [13] 0.044 | [14] -0.118 | [15] 0.026 | [16] 0.124 | [17] -0.085 | [18] -0.072 | [19] 0.112 | [20] 0.1

RPRD1B (UniProt Q9NQG5)
Sequence of UniProt Q9NQG5 (Q9NQG5 whole entry, looked up): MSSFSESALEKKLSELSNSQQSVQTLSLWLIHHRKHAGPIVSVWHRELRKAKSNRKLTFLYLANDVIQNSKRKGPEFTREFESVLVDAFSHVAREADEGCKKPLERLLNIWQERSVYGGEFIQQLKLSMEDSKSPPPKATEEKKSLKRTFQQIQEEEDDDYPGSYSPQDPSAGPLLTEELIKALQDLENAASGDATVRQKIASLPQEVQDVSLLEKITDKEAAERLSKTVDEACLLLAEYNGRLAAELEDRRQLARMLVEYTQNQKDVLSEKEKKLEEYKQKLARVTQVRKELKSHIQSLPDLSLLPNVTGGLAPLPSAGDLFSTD
inactive: [1] 0.007 | [2] -0.021 | [3] -0.029 | [4] 0.101 | [5] -0.054 | [6] 0.05 | [7] 0.07 | [8] -0.057 | [9] -0.064 | [10] 0.007 | [11] -0.057 | [13] 0.077 | [14] 0.075 | [15] 0.009 | [16] -0.005 | [17] 0 | [18] 0.052 | [19] -0.059 | [20] -0.077
active: [12] -0.245

RSL1D1 (UniProt O76021)
inactive: [1] -0.019 | [2] 0.039 | [3] -0.155 | [4] -0.148 | [5] 0.256 | [6] -0.126 | [7] -0.137 | [8] 0.15 | [9] 0.087 | [10] -0.167 | [11] 0.301 | [12] 0.399 | [13] 0.012 | [14] -0.517 | [15] -0.065 | [16] 0.155 | [17] -0.214 | [18] -0.299 | [19] 0.374 | [20] 0.591

SIDT2 isoform 2 (UniProt Q8NBJ9)
active: [4] -0.367
inactive: [1] -0.021 | [2] 0.019 | [3] -0.025 | [5] 0.042 | [6] 0.019 | [7] -0.033 | [8] 0.017 | [9] 0.038 | [10] -0.148 | [11] -0.035 | [12] 0.055 | [13] -0.026 | [14] 0.002 | [15] -0.014 | [16] 0.069 | [17] -0.041 | [18] 0.019 | [19] 0.024 | [20] -0.02

RBM33 (UniProt Q96EV2)
Sequence of UniProt Q96EV2 (Q96EV2 whole entry, looked up): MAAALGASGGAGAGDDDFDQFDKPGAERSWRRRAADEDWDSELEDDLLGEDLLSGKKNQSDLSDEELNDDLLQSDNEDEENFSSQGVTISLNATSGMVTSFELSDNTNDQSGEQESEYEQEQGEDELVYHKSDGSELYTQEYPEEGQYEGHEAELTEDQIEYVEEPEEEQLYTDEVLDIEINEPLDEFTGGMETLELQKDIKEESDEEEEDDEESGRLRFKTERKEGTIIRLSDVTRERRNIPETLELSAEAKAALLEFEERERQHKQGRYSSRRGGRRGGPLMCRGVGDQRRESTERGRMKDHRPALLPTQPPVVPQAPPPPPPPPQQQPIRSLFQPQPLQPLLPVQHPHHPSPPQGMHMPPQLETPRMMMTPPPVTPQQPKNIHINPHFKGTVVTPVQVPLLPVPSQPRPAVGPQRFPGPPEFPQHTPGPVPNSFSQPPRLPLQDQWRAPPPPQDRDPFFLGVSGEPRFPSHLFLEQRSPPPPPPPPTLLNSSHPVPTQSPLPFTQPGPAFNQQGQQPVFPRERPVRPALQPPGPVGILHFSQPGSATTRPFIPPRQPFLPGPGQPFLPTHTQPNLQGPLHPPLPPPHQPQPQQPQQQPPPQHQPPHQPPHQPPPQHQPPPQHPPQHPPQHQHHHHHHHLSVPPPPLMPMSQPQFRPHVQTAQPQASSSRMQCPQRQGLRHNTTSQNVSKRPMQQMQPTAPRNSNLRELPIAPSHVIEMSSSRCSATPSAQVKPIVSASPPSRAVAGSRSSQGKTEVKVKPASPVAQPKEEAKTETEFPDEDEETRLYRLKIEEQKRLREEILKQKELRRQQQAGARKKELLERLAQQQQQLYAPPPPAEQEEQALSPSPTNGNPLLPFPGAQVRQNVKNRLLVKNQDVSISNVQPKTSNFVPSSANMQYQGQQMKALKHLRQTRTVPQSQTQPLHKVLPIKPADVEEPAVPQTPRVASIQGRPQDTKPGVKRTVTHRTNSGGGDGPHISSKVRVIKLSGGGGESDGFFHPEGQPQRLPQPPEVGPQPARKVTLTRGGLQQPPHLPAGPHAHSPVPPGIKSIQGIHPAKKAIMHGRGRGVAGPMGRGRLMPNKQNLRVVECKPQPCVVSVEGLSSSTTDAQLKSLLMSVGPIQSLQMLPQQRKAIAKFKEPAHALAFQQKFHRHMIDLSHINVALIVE
inactive: [1] -0.024 | [2] -0.001 | [3] -0.014 | [4] 0.014 | [5] 0.021 | [6] -0.019 | [7] 0.022 | [8] 0.022 | [9] 0.077 | [10] 0.037 | [11] -0.101 | [12] -0.105 | [13] 0.035 | [14] 0.022 | [15] 0.012 | [16] -0.005 | [17] -0.025 | [18] -0.024 | [19] 0.023 | [20] 0.004

RAVER1 (UniProt E9PAU2)
active: [12] -1.93
inactive: [1] 0.144 | [2] -0.075 | [3] -0.025 | [4] 0.144 | [5] -0.046 | [6] -0.1 | [7] 0.067 | [8] 0.293 | [9] 0.131 | [10] 0.099 | [11] -0.222 | [13] 0.13 | [14] 0.147 | [15] -0.058 | [16] -0.006 | [17] 0.174 | [18] 0.056 | [19] -0.007 | [20] -0.375

RHEB (UniProt Q15382)
Sequence of UniProt Q15382 (Q15382 whole entry, looked up): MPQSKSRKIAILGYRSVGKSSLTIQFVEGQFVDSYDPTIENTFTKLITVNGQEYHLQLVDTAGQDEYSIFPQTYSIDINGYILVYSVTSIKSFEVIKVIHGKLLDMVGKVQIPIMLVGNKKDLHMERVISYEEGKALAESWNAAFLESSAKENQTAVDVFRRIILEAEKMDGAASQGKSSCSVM
inactive: [1] 0.008 | [2] -0.002 | [3] 0.008 | [4] 0.052 | [6] -0.004 | [7] 0.021 | [8] -0.026 | [9] -0.009 | [10] 0.014 | [11] 0.038 | [12] 0.013 | [13] -0.014 | [14] 0.002 | [15] 0.022 | [16] 0.02 | [17] 0.016 | [18] 0.026 | [19] -0.068 | [20] -0.003
active: [5] -0.277

RAB3IL1 (UniProt Q8TBN0)
inactive: [1] 0.005 | [2] 0.002 | [3] 0.008 | [4] 0.02 | [5] -0.124 | [6] 0.018 | [7] 0.062 | [8] -0.025 | [9] -0.024 | [10] 0.015 | [11] -0.018 | [12] -0.136 | [13] -0.001 | [14] -0.001 | [15] -0.014 | [16] -0.15 | [17] 0.009 | [18] 0.029 | [19] -0.035 | [20] 0.013

RRS1 (UniProt Q15050)
Sequence of UniProt Q15050 (Q15050 whole entry, looked up): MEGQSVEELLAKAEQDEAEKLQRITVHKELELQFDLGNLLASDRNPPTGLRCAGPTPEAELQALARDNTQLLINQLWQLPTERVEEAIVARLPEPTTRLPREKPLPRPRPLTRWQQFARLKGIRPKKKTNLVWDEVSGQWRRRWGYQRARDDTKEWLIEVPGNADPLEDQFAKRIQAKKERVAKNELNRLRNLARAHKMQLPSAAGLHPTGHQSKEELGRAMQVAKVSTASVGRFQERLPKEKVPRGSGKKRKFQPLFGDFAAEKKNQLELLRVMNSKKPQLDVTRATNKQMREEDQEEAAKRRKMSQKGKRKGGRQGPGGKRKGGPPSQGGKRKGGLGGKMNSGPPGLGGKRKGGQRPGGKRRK
inactive: [1] 0.024 | [2] 0.021 | [3] -0.043 | [4] -0.163 | [5] 0.31 | [6] -0.174 | [7] -0.03 | [8] 0.104 | [9] 0.093 | [10] -0.101 | [11] 0.291 | [12] 0.286 | [13] 0.023 | [14] -0.381 | [15] 0.051 | [16] 0.143 | [17] -0.029 | [18] -0.147 | [19] 0.28 | [20] 0.268

SCAF11 (UniProt Q99590)
Sequence of UniProt Q99590 (Q99590 whole entry, looked up): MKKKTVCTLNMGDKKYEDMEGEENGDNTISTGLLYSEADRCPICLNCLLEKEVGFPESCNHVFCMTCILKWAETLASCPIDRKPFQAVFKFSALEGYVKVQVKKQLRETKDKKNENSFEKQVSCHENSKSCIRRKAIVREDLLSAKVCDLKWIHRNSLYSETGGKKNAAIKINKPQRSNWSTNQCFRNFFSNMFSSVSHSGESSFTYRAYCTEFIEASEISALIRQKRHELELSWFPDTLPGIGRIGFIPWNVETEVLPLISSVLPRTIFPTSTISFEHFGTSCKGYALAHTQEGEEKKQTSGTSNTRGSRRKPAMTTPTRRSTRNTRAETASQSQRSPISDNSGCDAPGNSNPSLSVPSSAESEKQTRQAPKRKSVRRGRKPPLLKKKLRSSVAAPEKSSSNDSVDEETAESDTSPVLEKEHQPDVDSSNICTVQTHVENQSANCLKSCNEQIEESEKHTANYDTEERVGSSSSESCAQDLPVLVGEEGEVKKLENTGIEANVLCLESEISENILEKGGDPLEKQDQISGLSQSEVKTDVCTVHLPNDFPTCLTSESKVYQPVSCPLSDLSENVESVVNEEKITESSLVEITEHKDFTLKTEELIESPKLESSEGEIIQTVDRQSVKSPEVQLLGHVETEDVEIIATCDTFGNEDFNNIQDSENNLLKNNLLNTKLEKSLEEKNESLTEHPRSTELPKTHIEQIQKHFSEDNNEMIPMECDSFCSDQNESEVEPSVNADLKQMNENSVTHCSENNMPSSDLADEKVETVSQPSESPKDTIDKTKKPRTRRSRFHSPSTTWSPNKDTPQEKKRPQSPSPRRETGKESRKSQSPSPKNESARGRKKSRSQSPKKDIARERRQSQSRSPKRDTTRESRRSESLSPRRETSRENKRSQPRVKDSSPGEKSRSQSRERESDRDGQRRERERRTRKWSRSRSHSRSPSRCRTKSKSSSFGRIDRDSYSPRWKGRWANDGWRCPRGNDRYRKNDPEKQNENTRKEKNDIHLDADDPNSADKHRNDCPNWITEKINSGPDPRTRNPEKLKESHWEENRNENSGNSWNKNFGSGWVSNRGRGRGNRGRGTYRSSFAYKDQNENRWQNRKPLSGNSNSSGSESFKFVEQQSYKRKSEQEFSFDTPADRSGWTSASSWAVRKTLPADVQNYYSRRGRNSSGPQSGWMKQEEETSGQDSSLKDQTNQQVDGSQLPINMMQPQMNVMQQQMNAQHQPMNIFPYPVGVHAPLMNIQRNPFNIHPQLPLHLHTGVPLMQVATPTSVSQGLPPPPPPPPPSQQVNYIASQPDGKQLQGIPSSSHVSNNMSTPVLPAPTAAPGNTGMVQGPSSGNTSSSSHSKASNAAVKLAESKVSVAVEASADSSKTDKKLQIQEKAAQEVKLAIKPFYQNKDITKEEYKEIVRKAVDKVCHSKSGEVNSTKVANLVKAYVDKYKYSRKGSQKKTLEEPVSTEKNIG
inactive: [1] -0.089 | [2] 0.154 | [3] -0.079 | [4] -0.275 | [5] 0.003 | [6] -0.158 | [7] -0.031 | [8] 0.035 | [9] -0.034 | [10] 0.165 | [11] 0.145 | [12] 0.153 | [13] -0.092 | [14] -0.074 | [15] -0.007 | [16] 0.176 | [17] -0.142 | [18] -0.04 | [19] 0.148 | [20] 0.25

SGPL1 (UniProt O95470)
inactive: [1] -0.036 | [2] -0.056 | [3] 0.014 | [4] -0.054 | [5] 0.031 | [6] 0.033 | [7] -0.036 | [8] 0.074 | [9] -0.035 | [10] 0.051 | [11] 0 | [12] -0.04 | [13] -0.002 | [14] -0.066 | [15] 0.01 | [16] 0.009 | [17] -0.023 | [18] -0.061 | [19] 0.047 | [20] 0.189
